# ChEMBL document CHEMBL1961873, “Compounds: GSK PKIS; Assays: Nanosyn kinase panel” (2012)
# Assays:
# [1] = tested on: Tyrosine-protein kinase ABL1 (Homo sapiens), P00519 [T315I]; conditions: at 1 µM
# [2] = tested on: Tyrosine-protein kinase ABL1 (Homo sapiens), P00519 [Y253F]; conditions: at 0.1 µM
# [3] = tested on: Tyrosine-protein kinase ABL1 (Homo sapiens), P00519 [Y253F]; conditions: at 1 µM
# [4] = biological target: Tyrosine-protein kinase ABL1 (Homo sapiens) (UniProt P00519); conditions: at 0.1 µM
# [5] = biological target: Tyrosine-protein kinase ABL1 (Homo sapiens) (UniProt P00519); conditions: at 1 µM
# [6] = biological target: ALK tyrosine kinase receptor (Homo sapiens) (UniProt Q9UM73); conditions: at 0.1 µM
# Sequence of ALK tyrosine kinase receptor (Homo sapiens) (Q9UM73 19-1620 limits assumed): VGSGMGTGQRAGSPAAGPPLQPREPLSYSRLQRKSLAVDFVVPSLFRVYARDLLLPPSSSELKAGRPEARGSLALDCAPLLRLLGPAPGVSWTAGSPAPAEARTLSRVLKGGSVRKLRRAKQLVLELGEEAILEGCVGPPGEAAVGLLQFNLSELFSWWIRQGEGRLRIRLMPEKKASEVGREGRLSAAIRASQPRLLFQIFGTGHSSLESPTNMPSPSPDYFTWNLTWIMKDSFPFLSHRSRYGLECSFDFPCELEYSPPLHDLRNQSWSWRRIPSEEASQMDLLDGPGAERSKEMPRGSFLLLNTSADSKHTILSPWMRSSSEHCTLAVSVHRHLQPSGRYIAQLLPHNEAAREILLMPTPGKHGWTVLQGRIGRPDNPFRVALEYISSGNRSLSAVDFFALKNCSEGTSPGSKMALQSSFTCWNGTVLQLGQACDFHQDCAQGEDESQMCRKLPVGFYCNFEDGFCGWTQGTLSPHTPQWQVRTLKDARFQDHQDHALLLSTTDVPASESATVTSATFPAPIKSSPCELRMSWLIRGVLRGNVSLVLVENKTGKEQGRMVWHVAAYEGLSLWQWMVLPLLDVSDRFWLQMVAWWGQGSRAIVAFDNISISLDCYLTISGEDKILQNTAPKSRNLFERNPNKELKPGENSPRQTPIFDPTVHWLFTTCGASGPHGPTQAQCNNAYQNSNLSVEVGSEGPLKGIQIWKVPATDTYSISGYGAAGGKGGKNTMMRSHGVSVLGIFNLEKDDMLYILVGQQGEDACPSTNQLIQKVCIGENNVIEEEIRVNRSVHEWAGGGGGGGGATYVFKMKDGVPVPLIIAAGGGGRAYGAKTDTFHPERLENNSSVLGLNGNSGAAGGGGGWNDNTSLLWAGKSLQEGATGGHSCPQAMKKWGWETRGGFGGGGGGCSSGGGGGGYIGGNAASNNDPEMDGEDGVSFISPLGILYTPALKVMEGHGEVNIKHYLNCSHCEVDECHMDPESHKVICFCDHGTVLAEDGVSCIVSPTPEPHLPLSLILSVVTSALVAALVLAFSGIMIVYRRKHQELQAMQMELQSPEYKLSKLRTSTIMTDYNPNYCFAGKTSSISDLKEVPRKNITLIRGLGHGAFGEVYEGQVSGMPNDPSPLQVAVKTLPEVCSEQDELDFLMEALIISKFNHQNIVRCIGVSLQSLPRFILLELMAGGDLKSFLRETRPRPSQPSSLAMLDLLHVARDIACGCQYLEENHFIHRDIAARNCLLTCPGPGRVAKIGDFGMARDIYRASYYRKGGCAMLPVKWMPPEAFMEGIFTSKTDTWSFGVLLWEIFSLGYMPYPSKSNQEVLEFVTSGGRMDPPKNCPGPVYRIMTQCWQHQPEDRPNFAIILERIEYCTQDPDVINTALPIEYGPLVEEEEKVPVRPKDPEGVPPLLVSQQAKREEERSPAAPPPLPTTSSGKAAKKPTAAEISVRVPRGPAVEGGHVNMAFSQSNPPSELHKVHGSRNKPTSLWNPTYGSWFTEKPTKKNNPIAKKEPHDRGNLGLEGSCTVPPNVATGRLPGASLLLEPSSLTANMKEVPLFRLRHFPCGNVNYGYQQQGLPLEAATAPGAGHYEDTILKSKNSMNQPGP
# [7] = biological target: ALK tyrosine kinase receptor (Homo sapiens) (UniProt Q9UM73); conditions: at 1 µM
# [8] = biological target: Tyrosine-protein kinase ABL2 (Homo sapiens) (UniProt P42684); conditions: at 0.1 µM
# Sequence of Tyrosine-protein kinase ABL2 (Homo sapiens) (P42684 whole entry): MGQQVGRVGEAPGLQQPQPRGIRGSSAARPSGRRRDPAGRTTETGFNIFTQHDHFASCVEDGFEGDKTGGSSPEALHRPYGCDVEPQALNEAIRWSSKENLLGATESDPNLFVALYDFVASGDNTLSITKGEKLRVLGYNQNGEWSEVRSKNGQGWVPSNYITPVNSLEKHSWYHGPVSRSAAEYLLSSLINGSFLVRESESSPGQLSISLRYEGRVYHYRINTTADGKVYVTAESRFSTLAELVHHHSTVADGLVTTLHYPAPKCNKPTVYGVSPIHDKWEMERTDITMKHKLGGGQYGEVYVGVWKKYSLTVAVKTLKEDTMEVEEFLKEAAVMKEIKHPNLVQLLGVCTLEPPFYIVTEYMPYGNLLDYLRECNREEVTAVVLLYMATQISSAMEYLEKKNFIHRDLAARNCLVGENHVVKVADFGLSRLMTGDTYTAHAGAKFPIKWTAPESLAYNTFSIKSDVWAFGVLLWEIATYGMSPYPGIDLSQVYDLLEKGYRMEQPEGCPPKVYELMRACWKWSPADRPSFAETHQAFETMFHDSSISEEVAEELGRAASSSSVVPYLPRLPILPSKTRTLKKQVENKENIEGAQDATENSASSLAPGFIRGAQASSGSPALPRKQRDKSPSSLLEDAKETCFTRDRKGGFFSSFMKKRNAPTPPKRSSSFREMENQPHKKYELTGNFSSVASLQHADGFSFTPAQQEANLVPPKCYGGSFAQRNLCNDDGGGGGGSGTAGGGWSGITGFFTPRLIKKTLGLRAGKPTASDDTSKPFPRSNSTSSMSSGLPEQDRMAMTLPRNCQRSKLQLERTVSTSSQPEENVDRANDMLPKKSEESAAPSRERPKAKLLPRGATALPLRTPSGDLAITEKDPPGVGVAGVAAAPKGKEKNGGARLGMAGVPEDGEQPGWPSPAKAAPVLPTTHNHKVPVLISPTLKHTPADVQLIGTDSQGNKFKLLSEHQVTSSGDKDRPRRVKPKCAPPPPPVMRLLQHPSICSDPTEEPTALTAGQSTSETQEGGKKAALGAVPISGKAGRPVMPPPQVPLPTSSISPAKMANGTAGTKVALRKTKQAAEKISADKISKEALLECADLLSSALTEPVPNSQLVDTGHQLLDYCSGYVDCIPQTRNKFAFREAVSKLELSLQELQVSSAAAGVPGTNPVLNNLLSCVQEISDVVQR
# [9] = biological target: Tyrosine-protein kinase ABL2 (Homo sapiens) (UniProt P42684); conditions: at 1 µM
# [10] = biological target: Tyrosine-protein kinase receptor UFO (Homo sapiens) (UniProt P30530); conditions: at 0.1 µM;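 also: values are mean percent inhibition of AXL from the GSK PKIS screen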
# Sequence of Tyrosine-protein kinase receptor UFO (Homo sapiens) (P30530 whole entry): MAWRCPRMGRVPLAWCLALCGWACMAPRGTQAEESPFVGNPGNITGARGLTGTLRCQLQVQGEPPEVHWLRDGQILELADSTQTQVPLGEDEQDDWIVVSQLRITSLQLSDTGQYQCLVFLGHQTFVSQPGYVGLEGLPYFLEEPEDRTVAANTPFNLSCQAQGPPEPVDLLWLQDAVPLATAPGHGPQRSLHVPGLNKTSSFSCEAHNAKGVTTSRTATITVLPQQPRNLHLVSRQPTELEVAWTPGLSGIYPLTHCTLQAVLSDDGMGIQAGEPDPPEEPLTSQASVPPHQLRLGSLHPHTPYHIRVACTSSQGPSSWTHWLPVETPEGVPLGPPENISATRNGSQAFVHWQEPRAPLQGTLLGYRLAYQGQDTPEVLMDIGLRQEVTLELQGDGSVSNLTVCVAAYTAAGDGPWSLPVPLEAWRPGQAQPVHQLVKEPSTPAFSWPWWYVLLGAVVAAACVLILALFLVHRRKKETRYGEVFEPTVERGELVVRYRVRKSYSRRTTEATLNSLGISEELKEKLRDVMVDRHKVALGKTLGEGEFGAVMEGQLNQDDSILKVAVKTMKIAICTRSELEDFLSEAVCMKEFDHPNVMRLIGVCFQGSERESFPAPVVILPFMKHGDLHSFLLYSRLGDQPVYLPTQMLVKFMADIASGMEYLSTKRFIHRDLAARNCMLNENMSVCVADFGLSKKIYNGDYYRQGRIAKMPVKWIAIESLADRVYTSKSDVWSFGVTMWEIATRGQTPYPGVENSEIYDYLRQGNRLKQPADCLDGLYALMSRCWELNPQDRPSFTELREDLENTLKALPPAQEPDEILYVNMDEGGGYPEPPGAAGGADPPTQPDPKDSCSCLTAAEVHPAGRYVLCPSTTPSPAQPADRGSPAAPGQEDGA
SMILES,inhibition [1],inhibition [2],inhibition [3],inhibition [4],inhibition [5],inhibition [6],inhibition [7],inhibition [8],inhibition [9],inhibition [10]
NCc1ccc(-n2c(-c3nonc3N)nc3cnccc32)cc1,0.9%,4.15%,2.66%,4.78%,3.54%,6.31%,17.3%,4.87%,6.75%,-7.21%
c1ccc(-c2n[nH]cc2-c2ccnc(-c3ccc(OCCN4CCOCC4)cc3)c2)nc1,1.83%,13.5%,57.1%,18.2%,70%,-2.58%,3.94%,5.43%,34.1%,8.29%
O=C(Nc1n[nH]c2cc(-c3cc(F)ccc3F)ccc12)C1CC1,74%,13.8%,49.6%,8.06%,51.4%,2.02%,4.05%,3.87%,19%,-7.5%
O=C(NCC1CC1)c1ccc(-c2cccc(C(=O)NC3CC3)c2)cc1,1.69%,2.82%,3.7%,3.84%,8.82%,1.84%,3.12%,3.93%,5.95%,-3.58%
NC(=O)c1cc(-c2ccc(F)cc2)cc(-c2ccncc2)c1N,4.82%,4.33%,5.14%,2.42%,6.04%,1.8%,4.91%,1.26%,5.07%,-7.77%
COc1cccc(-n2cnc3c(N/N=C/c4ccncc4)ncnc32)c1,28.5%,44.6%,85.3%,29%,72.2%,-1.9%,-4.64%,12.7%,59.5%,3.99%
Fc1ccc(-c2ncn(C3CCNCC3)c2-c2ccnc(Oc3ccc(Oc4ccccc4)cc3)n2)cc1,1.98%,1.99%,2.86%,3.87%,2.97%,4.84%,4.48%,2.96%,3.58%,-7.4%
COc1ccc(-c2ccc3c(NC(=O)C4CC4)n[nH]c3n2)cc1,21.2%,2.3%,9.63%,2.39%,19.3%,1.28%,1.76%,2.81%,8.05%,-1.95%
Cc1nnc(-c2ccc(C)c(-c3ccc(C(=O)NCc4ccc(Cl)cc4)cc3)c2)o1,3.98%,3.1%,5.29%,-2.31%,1.59%,-1.04%,0.41%,-0.31%,2.57%,-5.93%
CCc1nccc2c1nc(-c1nonc1N)n2CC,-0.14%,2.18%,2.26%,1.88%,7.3%,0.99%,0.3%,2.12%,9.26%,-0.45%
CCN(CC)Cc1ccc(Nc2nccc(-c3cnn4ncccc34)n2)cc1,47.4%,8.38%,39.5%,6.1%,29.5%,2.57%,24.4%,1.47%,22.2%,-3.64%
Nc1nccc(-c2c(-c3ccc(F)cc3)ncn2C2CCC(O)CC2)n1 (stereo not given),42.7%,1.83%,24.4%,1.2%,36.8%,-2.24%,2.88%,0.37%,30.3%,2.47%
c1ccc(Oc2ccc(Nc3ncc(-c4ccccc4)o3)cc2)cc1,1.01%,1.56%,3.65%,2.29%,7.18%,0.41%,2.22%,1.49%,1.49%,-1.17%
CCS(=O)(=O)c1ccc(OC)c(Nc2ncc(-c3ccccc3Cl)o2)c1,11.7%,5.95%,33.3%,2.99%,29.3%,0.79%,5.19%,4.89%,24.5%,-0.86%
FC(F)(F)c1cccc(Nc2nccc(-c3cnn4nc(-c5ccccc5)ccc34)n2)c1,1.88%,-1.1%,3.96%,-0.03%,5.59%,1.89%,1.6%,3.3%,3.79%,-3.39%
CN(C)c1ccc2c(c1)/C(=C/Nc1ccc(S(N)(=O)=O)cc1)C(=O)N2,18.4%,4.7%,18.7%,2.76%,21.3%,1.86%,8.32%,2.83%,4.52%,0.79%
C/C(Nc1ccc(S(N)(=O)=O)cc1)=C1/C(=O)Nc2ccccc21,12.2%,-0.47%,12.8%,1.79%,11.7%,-1.33%,14.2%,-0.23%,10.1%,0.11%

SMILES,inhibition [1],inhibition [2],inhibition [3],inhibition [4],inhibition [5],inhibition [6],inhibition [7],inhibition [8],inhibition [9],inhibition [10]
NS(=O)(=O)c1ccc(N/N=C2\C(=O)Nc3ccc(C(=O)NCCCn4ccnc4)cc32)cc1,14.2%,5.66%,15.5%,2.77%,13.3%,3.7%,11.1%,4.28%,9.85%,-2.66%
COc1ccc2cc(-c3c(-c4ccncc4)nc(-c4ccc([S+](C)[O-])cc4C)n3C)ccc2c1 (stereo not given),54.5%,1.98%,16%,2.56%,15.7%,-0.66%,2.15%,5.58%,12.1%,1.01%
NC(=O)Cc1ccccc1Oc1nccc(-c2c(-c3ccc(F)cc3)ncn2C2CCNCC2)n1,-0.82%,1.75%,1.1%,2.7%,5.08%,4.05%,8.13%,2.21%,2.93%,-5.91%
NC(=O)c1ccc(Oc2nccc(-c3c(-c4ccc(F)cc4)ncn3C3CCNCC3)n2)cc1,2.27%,3.97%,3.32%,4.17%,2.89%,4.85%,4.45%,2.35%,3.64%,-7.67%
Fc1ccc(-c2ncn(C3CCNCC3)c2-c2ccnc(Oc3ccc4c(c3)OCO4)n2)cc1,3.48%,4.71%,4.75%,5.17%,9.1%,4.91%,6.26%,5.06%,9%,-7.21%
NS(=O)(=O)c1ccc(Nc2cc(-c3ccc(O)c(F)c3)n[nH]2)cc1,22.8%,2.85%,35.6%,0.38%,34.8%,-2.35%,8.38%,0.56%,16.9%,1.86%
CN(C)CCOc1ccc(-c2cc(-c3ccc4c(c3)CCC4=NO)c(-c3ccncc3)o2)cc1,19.4%,2.44%,22.1%,2.01%,20.3%,-1.95%,-0.08%,2.43%,18.6%,1.32%
Cc1ccc(C(=O)NC(C)C)cc1-c1ccc(C(=O)NCC2CC2)cc1,0.58%,-2.81%,-0.96%,0.14%,1.26%,-4.4%,-3.45%,-2.09%,-0.41%,2.35%
O=C1Nc2ccc(I)cc2C1=Cc1cc(Br)c(O)c(Br)c1,2.95%,1.68%,5.83%,5.59%,6.33%,3.04%,4.7%,4.07%,6.48%,-5.83%
COc1ccc2cc(-c3c(-c4ccncc4)nc(-c4ccc(S(C)(=O)=O)cc4C)n3C)ccc2c1,42.6%,4.62%,18%,2.92%,13.5%,2.91%,6.27%,2.97%,11.7%,-5.68%
COc1cc(C)c(N(C)C(=O)CN(C)C)cc1Nc1nc(Nc2cccc(F)c2C(N)=O)c2cc[nH]c2n1,-0.05%,2.02%,1.33%,0.32%,0.22%,22.4%,69.9%,-2.32%,-3.83%,-0.45%
COc1cc(N2CCN(C(C)C)CC2)ccc1Nc1nc(Nc2ccc(F)cc2C(=O)NC[C@@H](O)CO)c2cc[nH]c2n1,6.94%,4.03%,6.49%,-1.73%,0.53%,82.6%,69.5%,-1.39%,1.38%,-4.74%
Cc1ccc(C(=O)NC2CCC2)cc1-c1ccc(C(=O)NCC2CC2)cc1,-1.77%,2.23%,0.38%,3.73%,5.96%,2.79%,3.48%,3.15%,0.48%,-4.44%
Fc1ccc(-c2c(-c3ccncc3)nc3n2CCS3)cc1,3.81%,2.69%,5.48%,-1.32%,2.3%,-2.59%,-1.88%,-2.22%,2.07%,-4.74%
Cc1ccc(NC(=O)c2ccoc2)cc1-c1ccc(C(=O)NCC2CC2)cc1,1.92%,1.38%,-0.92%,1.09%,1.49%,1.85%,4.11%,2.28%,2.36%,-3.64%
Fc1ccc(-c2ncn(CCCN3CCOCC3)c2-c2ccncc2)cc1,-0.98%,-0.87%,0.03%,1.14%,0.89%,1.45%,-0.45%,1.71%,5.07%,-0.1%
CCc1cccc(CC)c1/C=C/c1cncc(C(=O)NC)c1,4.76%,5.29%,22.2%,8.06%,45.9%,2.66%,4.03%,5.58%,12.9%,-2.3%
